For part of these data: Results with a measured potency or affinity are listed apart. Calls of active or inactive are those of the source.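 Rule for the calls, unless noted: active = fitted half-maximal concentration within 10 nM to 100 µM, steepness 0.5 to 2, significant signal drop, low assay interference; inactive = the rest.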

In experiment [1] the target is Cell division control protein 42 homolog (Homo sapiens) (UniProt P60953). Kind of experiment: inhibition of fluorescent GTP binding to constitutively active Cdc42 – biochemical, multiplex bead flow cytometry, Bodipy-FL-GTP, dose response (AID 1333;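 active = fitted half-maximal concentration within the tested dose range, moderate curve steepness, a statistically real signal drop, and little compound fluorescence or tag-binding interference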).
Chain of Cell division control protein 42 homolog (Homo sapiens) (P60953 whole entry, looked up): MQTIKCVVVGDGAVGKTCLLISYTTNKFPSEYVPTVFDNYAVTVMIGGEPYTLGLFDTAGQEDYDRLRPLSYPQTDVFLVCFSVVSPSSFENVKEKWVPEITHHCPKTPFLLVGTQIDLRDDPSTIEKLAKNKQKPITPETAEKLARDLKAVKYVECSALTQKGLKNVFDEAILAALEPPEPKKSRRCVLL
Experiment [2] has the same target. Kind of experiment: inhibition of fluorescent GTP binding to wildtype Cdc42 – biochemical, multiplex bead flow cytometry, Bodipy-FL-GTP, dose response (AID 1334;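 active = fitted half-maximal concentration within the tested range, moderate curve steepness, significant signal drop, and little compound fluorescence or bead-linkage interference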). The conditions noted are these: bead-based flow cytometry, Bodipy-FL-GTP binding to GST-Cdc42; at 100 µM (top of the series) unless noted.
For experiment [3], the target named is GTPase HRas (Homo sapiens) (UniProt P01112). Kind of experiment: Ras wt fluorescent GTP loading blockade – biochemical, wildtype, multiplex bead flow cytometry, dose response (AID 1335). The conditions noted are these: bead-based flow cytometry, Bodipy-GTP binding to GST-Ras; at 100 µM (top of the series) unless noted.
Chain of GTPase HRas (Homo sapiens) (P01112 whole entry, looked up): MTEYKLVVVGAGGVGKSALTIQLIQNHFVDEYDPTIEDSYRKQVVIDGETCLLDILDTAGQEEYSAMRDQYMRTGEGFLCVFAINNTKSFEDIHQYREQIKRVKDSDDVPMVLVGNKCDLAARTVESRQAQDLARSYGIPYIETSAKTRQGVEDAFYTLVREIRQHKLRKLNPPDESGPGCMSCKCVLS
For experiment [4], the system named is Ras-related protein Rab-7a (dog), GTP binding. In words: blockers of fluorescent GTP binding to Rab7 – biochemical, wildtype, multiplex bead flow cytometry, dose response (AID 1336; call rule not given here).
In experiment [5] the target is Ras-related C3 botulinum toxin substrate 1 (Homo sapiens) (UniProt P63000). Kind of experiment: inhibition of wildtype Rac1 nucleotide loading – biochemical, multiplex bead flow cytometry, dose response (AID 1340;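 active = dose curve with midpoint inside tested range, moderate steepness, plateau gap beyond fit error, low compound glow and bead-link interference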). The conditions noted are these: GST-Rac1 beads, Bodipy-FL-GTP binding; at 100 µM (top of the series) unless noted.
For experiment [6], the target named is GTPase HRas (Homo sapiens) (UniProt P01112). In words: blockade of GTP loading onto mutant Ras – biochemical, activated mutant, multiplex bead flow cytometry, dose response (AID 1341;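 active = dose-response curve with midpoint inside the tested range, moderate steepness, significant amplitude and little compound fluorescence or bead-attachment interference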;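 note: GST-tagged constitutively activated Ras mutant immobilized on beads and multiplexed with other GTPases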).

Consider `CCOC(=O)c1cc(C(=O)OCC)c2ccccn2c1=O`, for which the compound was classed as inactive in experiment [1], in experiment [4] and in experiment [6]. For the same compound, in experiment [2], the fluorescence, percent of control (lower = inhibition) worked out at 42.1%. For the same compound, in experiment [3], the GTP binding, percent of control came out at 87.2%. Besides, in experiment [5], the GTP binding signal, raw median fluorescence (lower = inhibition) (MCF (arbitrary fluorescence units)) was 246.

For the compound `Clc1ccc(CN(Cc2ccc(Cl)cc2)c2nn[nH]n2)cc1`, the compound was called inactive in experiment [1], in experiment [4] and in experiment [6]. Moreover, in experiment [2], the fluorescence, percent of control (lower = inhibition) came out at 28.2%. In experiment [3], this compound registered a GTP binding, percent of control of 85%. The same compound came in with a GTP binding signal, raw median fluorescence (lower = inhibition) (MCF (arbitrary fluorescence units)) in experiment [5] of 246.

`COc1ccc(C2(CNC(=O)C(c3ccccc3)c3ccccc3)CCOCC2)cc1OC`: the call in experiment [1], in experiment [4] and in experiment [6] was inactive. Further, in experiment [2], the fluorescence, percent of control (lower = inhibition) worked out at 34%. This compound also registered a GTP binding, percent of control in experiment [3] of 80.6%. The GTP binding signal, raw median fluorescence (lower = inhibition) (MCF (arbitrary fluorescence units)) in experiment [5] was 276.

For the compound `Cc1ccc(-c2cn3cccc(C)c3n2)cc1`, the result in experiment [1], in experiment [4] and in experiment [6] was inactive. The fluorescence, percent of control (lower = inhibition) in experiment [2] was found to be 35.6%. In experiment [3], this compound gave a GTP binding, percent of control of 86%. In addition, the GTP binding signal, raw median fluorescence (lower = inhibition) (MCF (arbitrary fluorescence units)) in experiment [5] stood at 167.

Consider `N#CCc1c(C#N)c(N)nc(N2CCN(C=O)CC2)c1C#N`, for which the compound was called inactive in experiment [1], in experiment [4] and in experiment [6]. In experiment [2], the fluorescence, percent of control (lower = inhibition) was 33.7%. The compound also yielded a GTP binding, percent of control in experiment [3] of 75.4%. Moreover, in experiment [5], the GTP binding signal, raw median fluorescence (lower = inhibition) (MCF (arbitrary fluorescence units)) was determined as 170.

On to `COc1ccc(OC)c(CNCc2sc(C(=O)O)cc2C)c1`, for which the compound was called inactive in experiment [1], in experiment [4] and in experiment [6]. Besides, the fluorescence, percent of control (lower = inhibition) in experiment [2] was 59.9%. In addition, the GTP binding, percent of control in experiment [3] worked out at 81.9%. This compound also displayed a GTP binding signal, raw median fluorescence (lower = inhibition) (MCF (arbitrary fluorescence units)) in experiment [5] of 32.8.

In the case of `O=C(Nc1nc(-c2cccs2)cs1)c1cc2ccccc2oc1=O`, the compound was classed as inactive in experiment [1], in experiment [4] and in experiment [6]. In addition, the fluorescence, percent of control (lower = inhibition) in experiment [2] was determined as 51.8%. For the same compound, the GTP binding, percent of control in experiment [3] is 130%. The GTP binding signal, raw median fluorescence (lower = inhibition) (MCF (arbitrary fluorescence units)) in experiment [5] was determined as 141.

Turning to `CCOc1cccc(-c2nn3c(-c4ccco4)nnc3s2)c1`, the compound was classed as inactive in experiment [1], in experiment [4] and in experiment [6]. Further, the fluorescence, percent of control (lower = inhibition) in experiment [2] was 32.7%. The compound further gave a GTP binding, percent of control in experiment [3] of 71.3%. In experiment [5], the GTP binding signal, raw median fluorescence (lower = inhibition) (MCF (arbitrary fluorescence units)) amounted to 164.

For the compound `Cc1cccc(CCNc2ncccc2C(=O)O)c1`, the compound was called inactive in experiment [1], in experiment [4] and in experiment [6]. For the same compound, the fluorescence, percent of control (lower = inhibition) in experiment [2] amounted to 122%. Moreover, in experiment [3], the GTP binding, percent of control turned out to be 337%. In experiment [5], this compound had a GTP binding signal, raw median fluorescence (lower = inhibition) (MCF (arbitrary fluorescence units)) of 101.

On to `CN(Cc1ccccc1)c1ccc([N+](=O)[O-])cc1C(=O)O`, for which the call in experiment [1], in experiment [4] and in experiment [6] was inactive. Besides, the fluorescence, percent of control (lower = inhibition) in experiment [2] came to 41%. The same compound displayed a GTP binding, percent of control in experiment [3] of 87.3%. Besides, in experiment [5], the GTP binding signal, raw median fluorescence (lower = inhibition) (MCF (arbitrary fluorescence units)) stood at 276.

For the compound `CCOC(=O)c1ccc(Nc2nc(C(=O)OCC)nc3ccccc23)cc1`, the result in experiment [1], in experiment [4] and in experiment [6] was inactive. In addition, the fluorescence, percent of control (lower = inhibition) in experiment [2] is 66.3%. The same compound registered a GTP binding, percent of control in experiment [3] of 128%. The compound further gave a GTP binding signal, raw median fluorescence (lower = inhibition) (MCF (arbitrary fluorescence units)) in experiment [5] of 159.

For the compound `CC(=O)Nc1ccc(/C=N/NC(=O)CCN2CCN(c3ccccc3)CC2)cc1`, the result in experiment [1], in experiment [4] and in experiment [6] was inactive. Besides, the fluorescence, percent of control (lower = inhibition) in experiment [2] was found to be 33.8%. Further, the GTP binding, percent of control in experiment [3] was 74.7%. Further, the GTP binding signal, raw median fluorescence (lower = inhibition) (MCF (arbitrary fluorescence units)) in experiment [5] is 140.

Turning to `Cc1ccccc1Nc1cc(C(=O)O)c2ccccc2n1`, the compound was classed as inactive in experiment [1], in experiment [4] and in experiment [6]. Besides, in experiment [2], the fluorescence, percent of control (lower = inhibition) was determined as 62.2%. This compound also displayed a GTP binding, percent of control in experiment [3] of 86.6%. Further, in experiment [5], the GTP binding signal, raw median fluorescence (lower = inhibition) (MCF (arbitrary fluorescence units)) was determined as 32.7.

With `O=C(Cc1ccc(Nc2nc(=S)[nH]c3ccccc23)cc1)NC1CCCCC1`, the result in experiment [1], in experiment [4] and in experiment [6] was inactive. In addition, in experiment [2], the fluorescence, percent of control (lower = inhibition) was found to be 25.9%. For the same compound, the GTP binding, percent of control in experiment [3] was found to be 61.6%. In experiment [5], this compound showed a GTP binding signal, raw median fluorescence (lower = inhibition) (MCF (arbitrary fluorescence units)) of 153.

Regarding `O=C(O)C1C2C=CC(C2)C1C(=O)N1CCOCC1` (stereo not given), the call in experiment [1], in experiment [4] and in experiment [6] was inactive. Besides, the fluorescence, percent of control (lower = inhibition) in experiment [2] came to 53.2%. The same compound displayed a GTP binding, percent of control in experiment [3] of 66.4%. The compound further returned a GTP binding signal, raw median fluorescence (lower = inhibition) (MCF (arbitrary fluorescence units)) in experiment [5] of 216.

These data come from PubChem BioAssay.
